Laboratory results published in PubChem BioAssay (NCI).
The panel holds about 83,000 compounds, 20% with a hit somewhere; the sample as a whole holds those more often.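 Plates (96-well) were seeded with cells, treated with compound at one concentration, and incubated for 48 hours before percent growth was determined.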 Unmarked numbers belong to inactive results. The source made the active and inactive calls. The calls were made as follows: active = growth percent below 10; inactive = the rest.

Tests used:
Experiment in all cases: NCI-60 one-dose screen, 48 h (100 = growth as untreated, 0 = no growth, -100 = all killed)
Conditions in all cases: 10 µM unless noted
[1] = system: NCI-H23 lung
[2] = system: NCI-H226 lung
[3] = system: NCI-H322M lung
[4] = system: HOP-62 NSCLC
[5] = system: NCI-H460 lung
[6] = system: HOP-92 NSCLC
[7] = system: NCI-H522 lung
[8] = system: A549/ATCC NSCLC
[9] = system: 786-0 renal
[10] = system: COLO 205 colon

Compound	growth [1]	growth [2]	growth [3]	growth [4]	growth [5]	growth [6]	growth [7]	growth [8]	growth [9]	growth [10]
COc1ccc(-c2nc3sccn3c2/C=C/C(=O)c2c[nH]c3ccccc23)cc1	73.2%	66.8%	63.6%	71.7%	70.2%	-5.53% (active)	55.6%	54.1%	78.8%	102%
COc1cc(C2CC(c3ccc(Nc4nc(Nc5ccc(F)cc5)nc(Nc5ccc(Cl)cc5)n4)cc3)=NN2C(C)=O)cc(OC)c1OC (stereo not drawn)	68.8%	67.9%	84.8%	72.3%	77.9%	51.8%	73.8%	50.8%	87.2%	58%
Cc1cccc(-c2cc(O)c(C(=O)N3CCOCC3)s2)c1	55.2%	68%	63.6%	38.3%	17.7%	73.7%	0.179% (active)	37.7%	51.4%	94.9%
COc1cc(NC(=O)c2cccc(-c3cc(=O)c4c(OC)c(OC)c(OC)cc4o3)c2)cc(OC)c1OC	48.8%	58.5%	69.5%	37.5%	30%	24.7%	34.7%	43.5%	31.8%	44.3%
COc1cc(-c2ncn(/C=C\c3nnco3)n2)cc(C(F)(F)F)c1	26.6%	-0.243% (active)	8.72% (active)	39.8%	0.25% (active)	61.4%	-11.4% (active)	16.7%	5.1% (active)	0.0945% (active)
O=c1[nH]c(NCc2nnnn2-c2ccc(Br)cc2)nc2sc3c(c12)CCCC3	97.6%	94.3%	91.1%	94.1%	100%	94.5%	72.2%	77.4%	88%	97.9%
CCCCC1COc2cccc3c(SCC(=O)N(C)c4cccc(Cl)c4)cc[n+]1c23 (stereo not drawn)	99.9%	103%	107%	109%	113%	113%	96.9%	109%	107%	110%
Fc1ccc(Nc2nc(Nc3ccc(-c4nc5ccccc5[nH]4)cc3)c3cn[nH]c3n2)cc1	71%	86.9%	84.8%	85.6%	47.5%	79%	65.9%	73.1%		27.8%
Cc1nc2ccccc2c(/C=C/c2ccc(Cl)cc2)c1C(=O)/C=C/c1ccc(Cl)cc1	-19.7% (active)	-40.6% (active)	5.27% (active)	-7.32% (active)	-76.3% (active)	-59.9% (active)	-14.6% (active)	56.9%		-24.5% (active)
CCOC(=O)c1nnn(-c2ccccc2)c1C1=CN(C)CCC1	92.8%	102%	95.8%	99.6%	104%	108%	86.7%	99.6%	97.3%	113%
C=C1C(=O)O[C@H]2[C@H]1CC/C(COC(=O)/C=C\C(=O)NCc1ccc(Cn3c(=O)sn(CCCI)c3=O)cc1)=C\CC[C@@]1(C)O[C@@H]21	-72.1% (active)	-77% (active)	17.3%	-36% (active)	-79.1% (active)	-68.6% (active)	-56.1% (active)	-0.92% (active)	-76.9% (active)	-52.7% (active)
COc1ccc(/C(C)=C(\c2ccc(Cl)cc2)c2ccc(OCCN3CCCCC3)cc2)cc1F	48.1%	77%	76.1%	16.8%	7.34% (active)	59.6%	65.5%	53%	2.47% (active)	5.95% (active)
CC(=O)Nc1ccc(C(=O)/C=C/c2ccccc2)cc1	96.1%	83.5%	88.9%	101%	98.3%	47.8%	53%	76.3%	58.3%	102%
O=C1c2ccccc2C(=O)c2cc(Cn3cc[n+](Cc4ccc5ccccc5c4)c3)ccc21	75.6%	83.3%	91%	107%	94%	47.8%	38.9%	110%	98.8%	58.6%
CCOC(=O)c1sc(-c2ccc(OS(=O)(=O)c3ccc(C(C)(C)C)cc3)c(C=O)c2)nc1C	33.3%	48.5%	93.7%	52%	41.7%	21.1%	22.1%	84.9%	47.2%	72.7%
O=C(CCc1nc(-c2cccc(Cl)c2)no1)Nc1ccccn1	89.2%	89.8%	108%	124%	103%	82.3%	84.5%	111%	96.3%	117%
CC(=O)Nc1ccc(-c2cc3c(NCc4ccc(F)cc4)ncnc3s2)cc1	77.5%	78.4%	82.7%	58%	77.3%	76%	56.6%	83.9%	82.7%	106%
COc1cc2c(O)n(CCCn3ccnc3)c3c4cnc5cccc(c(=O)c3c2cc1OC)c54	38.8%	41.8%	77.9%	13.1%	6.78% (active)	28%	18.7%	35.6%	7.01% (active)	33.1%
O=c1[nH]nc(-c2ccc(Cl)cc2)cc1Cc1ccccc1	92.3%	79.9%	155%	90.5%	104%	86.2%	35%	42.1%	96.9%	116%
C[C@]12CCC(=O)C[C@H]1CC[C@@H]1[C@@H]2CC[C@@]2(C)[C@H]1CC[C@]2(O)C(=O)CO	107%	94.2%	103%	105%	107%	93.2%	89.4%	122%	105%	100%
Cc1nc(Nc2ccc(S(=O)(=O)Nc3cc(C)on3)cc2)c2ccccc2n1	107%	99.7%	104%	101%	112%	89%	86.3%	108%	98.3%	116%
N#Cc1c(N)nc2c(nnn2-c2cccc(C(F)(F)F)c2)c1N	86.6%	92.4%	89.8%	80.5%	95.9%	77.6%	75.2%	78%	101%	104%
Nc1c(C(=O)c2ccc(Cl)s2)sc2nc3c(cc12)CCCC3	91.5%	96.6%	103%	97.3%	98.6%	82.5%	83.1%	100%	106%	110%
COc1cc(-c2cc(-c3ccc(Nc4nc(Nc5ccccc5)nc(Nc5ccc(Cl)cc5)n4)cc3)nc(N)n2)cc(OC)c1OC	46.9%	75.6%	81.9%	47.2%	65.8%	42.4%	66.3%	79.3%	44%	76.6%
CCCCN(Cc1ccc(C(=O)NO)cc1)C(=O)Nc1ccc(OCCCCCCCCCn2cc(CCCCC(=O)N[C@H](C(=O)N3C[C@H](O)C[C@H]3C(=O)NCc3ccc(-c4scnc4C)cc3)C(C)(C)C)nn2)cc1	33.4%	46.1%	63.7%	39.7%	11.6%	-11.4% (active)	19.5%	86.8%	69.8%	36.9%
